Publication PMC7826789 (International Journal of Molecular Sciences, 2021)

tested on: MYO3A; settings: Compound Concentration (nM):1000
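Note: KINOMEscan scanMAX binding as percent activity remaining versus control; lower means stronger binding.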

Row | Structure (SMILES) | Percent Control
1 | CN1CCN(C(=O)c2ccc(NC(=O)Nc3ccc(N(C)c4ccnc(Nc5ccc(CS(C)(=O)=O)cc5)n4)cc3)cc2)CC1.Cl [GW830263A] | 7%
2 | COC(=O)Nc1nc2ccc(Oc3ccc(NC(=O)Nc4cc(C(F)(F)F)ccc4F)cc3)cc2s1.Cl [GW693917A] | 93%
3 | COc1ccc2cc(-c3c(-c4ccncc4)nc(-c4ccc(S(C)(=O)=O)cc4C)n3C)ccc2c1 [SB-633825] | 53%
4 | COc1cc(C=NNc2ncnc3c2cnn3-c2ccccc2)ccc1O [GW513184X] | 100%
5 | COc1cccc(-n2ncc3c(N/N=C/c4ccncc4)ncnc32)c1 [GW784752X] | 100%
6 | COc1cc(N2CCN(C(C)C)CC2)ccc1Nc1nc(Nc2ccc(F)cc2C(=O)NC[C@@H](O)CO)c2cc[nH]c2n1 [GSK1392956A] | 88%
7 | CC(C)COC(=O)c1ccc2c(c1)/C(=C/Nc1ccc(S(N)(=O)=O)cc1)C(=O)N2 [GW416981X] | 100%
8 | CC1=C(C(=O)Nc2ccc3[nH]ncc3c2)C(c2ccc3ccccc3c2)CC(=O)N1 (centres unmarked) [GSK270822A] | 90%
9 | NS(=O)(=O)c1ccc(Nc2ncc(-c3ccccc3)o2)cc1 [GW572399X] | 100%
10 | CC1=C(C(=O)Nc2ccc3[nH]ncc3c2)C(c2ccc(Cl)c(Cl)c2)CC(=O)N1 (centres unmarked) [GSK299115A] | 88%
11 | NS(=O)(=O)c1ccc(N/N=C2\C(=O)Nc3ccc(C(=O)NCc4ccncc4)cc32)cc1 [GW300657X] | 68%
12 | CCc1ccc(Oc2nccc(-c3c(-c4ccc(F)cc4)ncn3C3CCNCC3)n2)cc1 [SB-242719] | 87%
13 | Cl.O=C(Nc1ccc(Oc2ccc3[nH]c(NC(=O)c4ccccc4)nc3c2)cc1)Nc1cc(C(F)(F)F)ccc1F [GW709042A] | 100%
14 | COc1cccc(-c2c[nH]c3c(N/N=C/c4ccncc4)ncnc23)c1 [GW814408X] | 100%
15 | CCS(=O)(=O)c1ccc(OC)c(Nc2ncc(-c3cccc(F)c3)o2)c1 [GW621970X] | 100%
16 | Cc1cc(O)cc(C)c1/C=C/c1cncc(C(N)=O)c1 [GW435821X] | 100%
17 | Cl.O=C(Nc1ccc(Oc2ccc3[nH]c(NC(=O)c4ccco4)nc3c2)cc1)Nc1cc(C(F)(F)F)ccc1F [GW683134A] | 100%
18 | O=C(Nc1n[nH]c2nc(-c3ccc(O)cc3)c(Br)cc12)C1CC1 [SB-725317] | 48%
19 | COc1cc2ncn(-c3cc(O[C@H](C)c4ccccc4Cl)c(C(N)=O)s3)c2cc1OC [GSK237701A] | 100%
20 | COc1ccc(COc2ccc(Cc3cnc(N)nc3N)cc2OC)cc1 [GW632580X] | 92%
21 | O=C1Nc2ccc(C(=O)c3ccco3)cc2C1=Cc1cc(Cl)c(O)c(Cl)c1 [GW406108X] | 34%
22 | Cl.O=C(O[C@H]1CN[C@H](C#Cc2cc3ncnc(Nc4ccc5c(cnn5Cc5ccccc5)c4)c3s2)C1)N1CCOCC1 [GSK200398A] | 100%
23 | COc1cc(C)c(N(C)C(=O)CN(C)C)cc1Nc1nc(Nc2cccc(F)c2C(N)=O)c2cc[nH]c2n1 [GSK2219385] | 96%
24 | Nc1ncnc2occ(-c3ccc(NC(=O)Nc4cc(C(F)(F)F)ccc4F)cc3)c12 [GW770249X] | 9.7%
25 | COc1cc(/C=N/Nc2ncnc3[nH]ncc23)ccc1O [GW578748X] | 100%
26 | C[C@@H](Oc1cc(-n2cnc3ccc(OC4CCN(C)CC4)cc32)sc1C(N)=O)c1ccccc1Cl [GSK579289A] | 74%
27 | COc1ccc2c(-c3ccnc(Nc4cccc(OC(F)(F)F)c4)n3)cnn2n1 [GW810372X] | 100%
28 | CN(C)c1cc2c(Nc3ccc4c(cnn4Cc4ccccc4)c3)ncnc2cn1 [GW282974X] | 92%

tested on: MYO3B; settings: Compound Concentration (nM):1000

Row | Structure (SMILES) | Percent Control
29 | CCn1c(-c2nonc2N)nc2c(C#CC(C)(C)O)nc(OCCNC)cc21.Cl [GSK949675] | 98%
30 | Cl.O=S1CCN(Cc2ccc(-c3ccc4ncnc(Nc5ccc(OCc6ccccc6)c(F)c5)c4c3)o2)CC1 [GW576924A] | 100%
31 | CCS(=O)(=O)c1ccc(OC)c(Nc2ncc(-c3cccc(OC)c3)o2)c1 [GW580509X] | 100%
32 | Cl.c1ccc(Cc2nc3ccc(Nc4ncnc5ccccc45)cc3[nH]2)cc1 [GR269666A] | 100%
33 | NS(=O)(=O)c1ccc(N/N=C2\C(=O)Nc3ccc(C(=O)NCCc4c[nH]cn4)cc32)cc1 [GW300660X] | 100%
34 | C/C(Nc1ccc(S(N)(=O)=O)cc1)=C1/C(=O)Nc2ccccc21 [GW335962X] | 100%
35 | COc1ccccc1-c1cc(/C=C2\C(=O)Nc3ncc(Br)cc32)cc(Br)c1O [GW442130X] | 100%
36 | NS(=O)(=O)c1ccc(N/N=C2\C(=O)Nc3ccc(-c4cnco4)cc32)cc1 [GW276655] | 100%
37 | CN(C)CCNC(=O)Nc1ccc(N(C)c2ccnc(Nc3ccc(CS(C)(=O)=O)cc3)n2)cc1.Cl [GW830900A] | 92%
38 | COc1ccc2[nH]c3c4[nH]c5ccc(OC)cc5c4c4c(c3c2c1)C(=O)NC4=O [GW296115X] | 100%
39 | COc1cc2ncnc(Nc3ccc4c(cnn4Cc4ccccc4)c3)c2cc1OC.Cl [GW282449A] | 100%
40 | NS(=O)(=O)c1ccc(N/N=C2\C(=O)Nc3ccc(Cl)cc32)cc1 [GW280670X] | 100%
41 | CN1CCN(C(=O)c2ccc(NC(=O)Nc3ccc(N(C)c4ccnc(Nc5ccc(CS(C)(=O)=O)cc5)n4)cc3)cc2)CC1.Cl [GW830263A] | 23%
42 | COC(=O)Nc1nc2ccc(Oc3ccc(NC(=O)Nc4cc(C(F)(F)F)ccc4F)cc3)cc2s1.Cl [GW693917A] | 100%
43 | COc1ccc2cc(-c3c(-c4ccncc4)nc(-c4ccc(S(C)(=O)=O)cc4C)n3C)ccc2c1 [SB-633825] | 18%
44 | COc1cc(C=NNc2ncnc3c2cnn3-c2ccccc2)ccc1O [GW513184X] | 95%
45 | COc1cccc(-n2ncc3c(N/N=C/c4ccncc4)ncnc32)c1 [GW784752X] | 100%
46 | COc1cc(N2CCN(C(C)C)CC2)ccc1Nc1nc(Nc2ccc(F)cc2C(=O)NC[C@@H](O)CO)c2cc[nH]c2n1 [GSK1392956A] | 100%
47 | CC(C)COC(=O)c1ccc2c(c1)/C(=C/Nc1ccc(S(N)(=O)=O)cc1)C(=O)N2 [GW416981X] | 100%
48 | CC1=C(C(=O)Nc2ccc3[nH]ncc3c2)C(c2ccc3ccccc3c2)CC(=O)N1 (centres unmarked) [GSK270822A] | 100%

Row | Structure (SMILES) | Percent Control
49 | NS(=O)(=O)c1ccc(Nc2ncc(-c3ccccc3)o2)cc1 [GW572399X] | 100%
50 | CC1=C(C(=O)Nc2ccc3[nH]ncc3c2)C(c2ccc(Cl)c(Cl)c2)CC(=O)N1 (centres unmarked) [GSK299115A] | 90%
51 | NS(=O)(=O)c1ccc(N/N=C2\C(=O)Nc3ccc(C(=O)NCc4ccncc4)cc32)cc1 [GW300657X] | 100%
52 | CCc1ccc(Oc2nccc(-c3c(-c4ccc(F)cc4)ncn3C3CCNCC3)n2)cc1 [SB-242719] | 100%
53 | Cl.O=C(Nc1ccc(Oc2ccc3[nH]c(NC(=O)c4ccccc4)nc3c2)cc1)Nc1cc(C(F)(F)F)ccc1F [GW709042A] | 100%
54 | COc1cccc(-c2c[nH]c3c(N/N=C/c4ccncc4)ncnc23)c1 [GW814408X] | 100%
55 | CCS(=O)(=O)c1ccc(OC)c(Nc2ncc(-c3cccc(F)c3)o2)c1 [GW621970X] | 100%
56 | Cc1cc(O)cc(C)c1/C=C/c1cncc(C(N)=O)c1 [GW435821X] | 100%
57 | Cl.O=C(Nc1ccc(Oc2ccc3[nH]c(NC(=O)c4ccco4)nc3c2)cc1)Nc1cc(C(F)(F)F)ccc1F [GW683134A] | 100%
58 | O=C(Nc1n[nH]c2nc(-c3ccc(O)cc3)c(Br)cc12)C1CC1 [SB-725317] | 100%
59 | COc1cc2ncn(-c3cc(O[C@H](C)c4ccccc4Cl)c(C(N)=O)s3)c2cc1OC [GSK237701A] | 100%
60 | COc1ccc(COc2ccc(Cc3cnc(N)nc3N)cc2OC)cc1 [GW632580X] | 100%
61 | O=C1Nc2ccc(C(=O)c3ccco3)cc2C1=Cc1cc(Cl)c(O)c(Cl)c1 [GW406108X] | 100%
62 | Cl.O=C(O[C@H]1CN[C@H](C#Cc2cc3ncnc(Nc4ccc5c(cnn5Cc5ccccc5)c4)c3s2)C1)N1CCOCC1 [GSK200398A] | 100%
63 | COc1cc(C)c(N(C)C(=O)CN(C)C)cc1Nc1nc(Nc2cccc(F)c2C(N)=O)c2cc[nH]c2n1 [GSK2219385] | 100%
64 | Nc1ncnc2occ(-c3ccc(NC(=O)Nc4cc(C(F)(F)F)ccc4F)cc3)c12 [GW770249X] | 15%
65 | COc1cc(/C=N/Nc2ncnc3[nH]ncc23)ccc1O [GW578748X] | 100%
66 | C[C@@H](Oc1cc(-n2cnc3ccc(OC4CCN(C)CC4)cc32)sc1C(N)=O)c1ccccc1Cl [GSK579289A] | 87%
67 | COc1ccc2c(-c3ccnc(Nc4cccc(OC(F)(F)F)c4)n3)cnn2n1 [GW810372X] | 100%
68 | CN(C)c1cc2c(Nc3ccc4c(cnn4Cc4ccccc4)c3)ncnc2cn1 [GW282974X] | 99%
